Reference: a collection of fitness landscapes (doi:10.1016/j.celrep.2020.107928)
In all, about 81,000 sequences were measured (“one-hybrid fitness for binding NBS DNA”: median about -0.1, highest 2% from about 0.36 on). This is one part of a sample in which the highest values are shown more often than they occur.

B1: Caulobacter ParB omega fusion; a variant is named by its letters at X, in order, B8GW30 (parent)
chain: MESVVVGEPGMSEGRRGLGRGLSALLGEVDAAPAQAPGEQLGGSREAPIEILQRNPDQPRRTFREEDLEDLSNSIREKGVLQPILVRPSPDTAGEYQIVAGERAWRAAQRAGLKTVPIMVRELDDLAVLEIGIIENVQRADLNVLEEALSYKVLMEKFERTQENIAQTIGKSXSHVANXMRLLXLPDEVQSYLVSGELTAXHARAIAAAADPVALAKQIIEGGLSVRETEALARKAPNLSAGKSKGGRPPRVKDTDTQALESDLSSVLGLDVSIDHRGSTGTLTITYATLEQLDDLCNRLTRGI

Variants of: B1
Test: one-hybrid fitness for binding NBS DNA (the Noc-binding site; scaled: cognate 1, non-cognate 0); higher = stronger binding
Conditions: with NBS DNA site
In short: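 Pre- and post-selection plasmids were Illumina-sequenced, three replicate libraries were pooled, and any variant with under 10 reads was removed. The libraries were Caulobacter ParB with four specificity codons randomised, selected in E. coli USO through a HIS3 reporter whose site is 19 bp from the promoter. Cells grew 48 hours at 37°C on M9 without histidine, with 0.1 mM IPTG and 5 mM 3-AT. Fitness is the log change in variant-to-wild-type read ratio, rescaled against cognate and non-cognate.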

Variant	one-hybrid fitness for binding NBS DNA
CNVT	≤ 0.2
ADWS	≤ 0.2
MSTF	≤ 0.2
QTYH	0.271
QTRH	0.695
VRKE	≤ 0.2
VRDT	≤ 0.2
VRNT	0.374
VCRT	≤ 0.2
VRVT	≤ 0.2
VRKT	0.393
VRYT	0.225
VRRT	0.432
VCNT	≤ 0.2
VCKT	≤ 0.2
FQNR	≤ 0.2
ARIY	≤ 0.2
LLCL	≤ 0.2
RIHY	≤ 0.2
RHHT	0.419
RNHT	≤ 0.2
RHHK	≤ 0.2
RTHT	0.57

Variant	one-hybrid fitness for binding NBS DNA
RSHT	0.402
RGHT	≤ 0.2
RIHT	0.532
RTHN	≤ 0.2
RIHF	≤ 0.2
RTHP	≤ 0.2
TCRD	≤ 0.2
THRD	≤ 0.2
YERR	≤ 0.2
FARS	≤ 0.2
YKWR	≤ 0.2
GHSC	≤ 0.2
LSHC	≤ 0.2
RPHT	≤ 0.2
RAHT	0.427
RMHH	≤ 0.2
RMHP	≤ 0.2
RAHQ	≤ 0.2
RCHT	0.538
RMHT	0.448
RFHT	0.263
RAHK	≤ 0.2
AGWC	≤ 0.2

Variant	one-hybrid fitness for binding NBS DNA
CVAV	≤ 0.2
ANSI	≤ 0.2
SVIN	≤ 0.2
CNSM	≤ 0.2
QFVR	≤ 0.2
QFYR	≤ 0.2
QFRR	0.441
QFYG	≤ 0.2
QFKR	0.595
QFKH	≤ 0.2
QFAG	≤ 0.2
QFFG	0.554
QFDR	≤ 0.2
QFAR	≤ 0.2
QFFR	0.439
QFFS	≤ 0.2
KDMM	≤ 0.2
CVAL	≤ 0.2
PSKH	≤ 0.2
NIHC	≤ 0.2
ILDT	≤ 0.2
GHDG	≤ 0.2
QTVH	0.247

Variant	one-hybrid fitness for binding NBS DNA
QPKD	≤ 0.2
QTKH	0.744
NTKS	≤ 0.2
QTVS	0.406
DTKS	≤ 0.2
QTKS	0.783
QTVD	≤ 0.2
QTKD	0.398
NTKH	≤ 0.2
LKPK	≤ 0.2
HFKG	≤ 0.2
MFQS	≤ 0.2
CVRD	≤ 0.2
CFTS	≤ 0.2
THAL	≤ 0.2
VGWS	≤ 0.2
YYSE	≤ 0.2
CALW	≤ 0.2
QTKN	0.56
QTKP	0.41
QTVP	≤ 0.2
QCKP	0.332
QTVN	≤ 0.2

Variant	one-hybrid fitness for binding NBS DNA
MGCR	≤ 0.2
YYNE	≤ 0.2
KRKG	0.234
SVHI	≤ 0.2
PNPM	≤ 0.2
QMHD	≤ 0.2
QMHS	0.451
QLHD	≤ 0.2
QLHN	≤ 0.2
QHHD	≤ 0.2
QMHH	0.221
QAHN	≤ 0.2
QHHH	0.214
QAHS	0.398
QAHH	≤ 0.2
QLHS	0.373
QHHS	0.386
HRHV	≤ 0.2
IEST	≤ 0.2
VWYL	≤ 0.2
EEFL	≤ 0.2
ILLI	≤ 0.2
QPHS	≤ 0.2

Variant	one-hybrid fitness for binding NBS DNA
QSHS	0.381
QSHN	≤ 0.2
QSHH	≤ 0.2
QIHS	0.281
QCHS	0.502
CANC	≤ 0.2
RDTV	≤ 0.2
RRTN	0.339
RRTY	0.378
RRTH	0.509
RRTS	0.661
RSTY	≤ 0.2
RCTH	0.237
RRTP	≤ 0.2
RCTY	≤ 0.2
RRTD	≤ 0.2
SLHR	≤ 0.2
ENTM	≤ 0.2
LGQD	≤ 0.2
KSNT	≤ 0.2
PNLF	≤ 0.2
YVMG	≤ 0.2
DWYR	≤ 0.2

Variant	one-hybrid fitness for binding NBS DNA
LYTY	≤ 0.2
QAAG	≤ 0.2
APTR	≤ 0.2
RCHH	0.219
PNAR	≤ 0.2
IYLD	≤ 0.2
QRCF	0.275
QRCM	0.397
QCCM	≤ 0.2
QRCC	0.389
QRCN	0.397
QCCC	≤ 0.2
QSCC	≤ 0.2
QRCE	0.223
QCCN	≤ 0.2
QSCM	≤ 0.2
QRCH	0.52
QRCG	0.343
